# Sampled rows, rich in hits. Any-hit rate of the full collection: about 6.8%.
# Cy5 interf NS3h – Cy5 fluorescence interference, HCV helicase counter-screen. Cy5-dT15 DNA with NS3h; actives lie on both sides; signal over control mean, under 1 quenches. fluorescence interference ratio at 100 µM. hit rate 6% among 16,000. AID 720488;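 active means compound fluorescence over control fluorescence at most 0.8, a quencher, or at least a set upper limit, an enhancer; inactive means ratio between 0.8 and the set upper limit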
# HCV NS3h FP – hepatitis C NS3 helicase inhibition, primary screen; NS3h Cy5-dT15 DNA binding, fluorescence polarization; inhibition, % at 100 µM; hit rate 1.6% among 16,000;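 active means inhibition above the average over every tested compound plus 3 SD, cut at about 40% in these data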
# An asterisk follows results filed as active.
SMILES,Cy5 interf NS3h,HCV NS3h FP
COc1ccc(CC(=O)Nc2ccc(NC(=O)c3ccc(C(C)(C)C)cc3)cc2)cc1OC,1.1,-13
Cc1ccccc1NC(=O)/C=C/c1ccc(F)cc1,1,-4
O=C(Nc1ccccc1C(=O)O)c1ccc2c(c1)C(=O)N(c1ccc(O)cc1)C2=O,0.86,-2
CCOc1cc(C(=S)N2CCOCC2)ccc1OS(=O)(=O)c1ccc(C)cc1,0.88,11
COc1ccc(Br)cc1/C=C/C(=O)Nc1ccc(F)c([N+](=O)[O-])c1,1,2
CN(C1=NS(=O)(=O)c2cc([N+](=O)[O-])ccc21)c1ccccc1,0.89,-2
CC(=O)C(C(=O)c1ccccc1)C1(O)C(=O)Nc2ccccc21 (centres undefined),0.79*,-3
O=C(NCc1ccc(Cl)cc1)c1cnn2c(C(F)(F)F)cc(-c3ccco3)nc12,0.59*,12
COCCNC(=S)Nc1ccc(OC)cc1,0.77*,8
COc1cc(-c2nc(-c3ccccc3)c(-c3ccccc3)[nH]2)cc(OC)c1OC,0.92,-4
Cc1ccc(C2CC(C(F)(F)F)n3ncc(C(=O)N4CCN(c5ccc(F)cc5)CC4)c3N2)cc1 (centres undefined),0.63*,3
CC(C)(C)c1ccc(Oc2coc3c(CN4CCOCC4)c(O)ccc3c2=O)cc1,1,12
COc1cc2ccccc2cc1C(=O)Nc1ccc(Cl)c(NC(=O)c2ccccc2)c1,1,5
CCOC(=O)c1c(NC(=O)c2cncc(Br)c2)sc(C)c1C,0.97,17
O=C1/C(=C\c2cccc(C(F)(F)F)c2)SC(=S)N1Cc1ccccc1,1,-10
O=C(NC(NC(=S)Nc1cccc2ccccc12)C(Cl)(Cl)Cl)c1ccccc1 (centres undefined),0.9,8
COc1ccc2oc(C)c(C(C)=O)c2c1,0.74*,16
O=C(COc1ccccc1)Nc1ccc(Cc2ccncc2)cc1,0.71*,20
CCOC(=O)C1=C(C)NC(C)=C(C(=O)OC)C1c1cc(Cl)cc(Cl)c1OC (centres undefined),0.79*,0
O=C(CN(c1cccc([N+](=O)[O-])c1)S(=O)(=O)c1ccccc1)NCCSc1ccc(Cl)cc1,0.72*,24
Cc1ccc(N(C)C)cc1NC(=O)CCC(=O)O,1.1,1
COC(=O)C1=C(C)N=c2s/c(=C\c3ccccc3[N+](=O)[O-])c(=O)n2C1c1ccccc1Cl (centres undefined),0.98,10
O=C1c2ccccc2C(=O)N1N1C(=O)c2cccc([N+](=O)[O-])c2C1=O,1,2
Cc1ccc(CSc2nnc(-c3cccc(F)c3)n2-c2ccccc2)cc1,0.88,4
CC(C)CC(NC(c1ccccc1)(c1ccccc1)c1ccccc1)C(=O)O (centres undefined),0.58*,9
SMILES,Cy5 interf NS3h,HCV NS3h FP
COc1ccc(/C(C)=N\N=C2/NC(=O)C(CC(=O)Nc3cc(Cl)ccc3Cl)S2)cc1 (centres undefined),1.2*,10
Nc1nonc1C(=O)NCCNC(=O)c1cccc(Br)c1,0.71*,14
O=C(CCNc1ccc2ccccc2c1)c1ccc([N+](=O)[O-])cc1,1,14
C=CCc1c(C)nc2c(C)c(-c3ccc(C)cc3)[nH]n2c1=O,1.1,20
C=CCNC(=O)C(=O)Nc1ccccc1OC,1,-4
O=C(N/N=C/c1ccccc1O)c1cncc(Br)c1,0.98,11
CCN(Cc1ccccc1)C(=O)c1cc(C(=O)OC)cc([N+](=O)[O-])c1,0.66*,9
COc1ccc(C2Nc3ccc4ccccc4c3C3=C2C(=O)CC(C)(C)C3)cc1[N+](=O)[O-] (centres undefined),0.97,9
COc1cc([N+](=O)[O-])cc2c1N=C(c1ccc(Cl)cc1Cl)NO2,1,1
Cc1ccc(-c2cc(NC(=O)c3ccc(Cl)cc3Cl)n[nH]2)cc1,0.82,-3
COc1ccc(C(=O)CC(c2ccc(C(C)C)cc2)S(=O)(=O)c2ccc(C)cc2)cc1 (centres undefined),0.73*,18
COc1ccc(C(=O)N2CCN(c3ccc([N+](=O)[O-])cc3)CC2)cc1Br,0.94,11
O=C(NCCCN1CCOCC1)C(=O)Nc1ccc(I)cc1,1,6
COc1cc(NS(=O)(=O)c2ccc(N/C=C\C(=O)c3ccc(Br)cc3)cc2)nc(OC)n1,1.1,1
Nc1nc(-c2ccccc2)cc(N2CCCC2)n1,0.97,-5
Cc1ccc(N2C(=O)NC(=O)/C(=C\c3ccc(O)c(Br)c3)C2=O)cc1,1.1,19
CCOC(=O)c1c(NC(=O)Cn2cnc([N+](=O)[O-])n2)sc2c1CCC2,0.57*,9
CCOC(=O)c1sc(NC(=O)c2cncc(Br)c2)nc1C,1.1,-15
C=CCN1C(=O)/C(=C\c2ccc(-c3ccc(Cl)c(Cl)c3)o2)SC1=S,1,11
COc1ccc(CNC(=O)C(=O)NCc2ccccc2)cc1,0.73*,10
CCOC(=O)c1ccc(-n2c(C)cc(/C=C(\C#N)C(=O)Nc3ccc(OC)cc3)c2C)cc1,1,4
CC(=O)c1ccc(NC(=S)NC(NC(=O)c2ccc(Cl)cc2Cl)C(Cl)(Cl)Cl)cc1 (centres undefined),1,0
COc1ccccc1OCc1cc(C(=O)O)oc1C,1,-1
CC1=NN(c2ccc(S(N)(=O)=O)cc2)C(=O)/C1=C\c1cccc(Br)c1,0.81,42*
O=C1NC(=O)C(=Cc2ccc(OCc3cccc4ccccc34)cc2)C(=O)N1,0.93,3
SMILES,Cy5 interf NS3h,HCV NS3h FP
C=CCN1C(=O)/C(=C\c2ccccc2OCc2ccc(Cl)cc2)SC1=S,0.99,16
CCN(CC)C(=O)CN(c1cc(Cl)ccc1OC)S(=O)(=O)c1ccc(C)c([N+](=O)[O-])c1,1.1,12
O=C(Nc1ccc(-c2nc3ccccc3c(=O)o2)cc1)c1ccccc1F,0.89,-2
Cc1ccc(S(=O)(=O)N2CCN(Cc3ccccc3)CC2)cc1[N+](=O)[O-],0.98,2
O=C(Nc1cccc(Cl)c1)Nc1nnc(/C=C/c2ccccc2Cl)s1,1,-15
CC(=O)Nc1ccc(NC(=O)CCC(=O)O)cc1,0.63*,-1
O=C(Nc1ccccc1-c1nc2ccccc2s1)c1cccc(Cl)c1,1.2,8
CCOC(=O)C1=C(C)N=c2s/c(=C/c3ccccn3)c(=O)n2C1c1ccccc1Cl (centres undefined),0.95,28
CCOC(=O)c1c(-c2ccc(C)cc2)csc1NC(=O)C(C)(C)C,0.69*,19
CCc1ccc(NC(=O)C(=O)NCC2CCCO2)cc1 (centres undefined),0.75*,18
CN1CCN(S(=O)(=O)c2ccc(N3C(=O)c4ccccc4C3=O)cc2)CC1,1,-4
COc1cc(-c2cc(C(F)(F)F)n3ncc(C(=O)NCc4cccnc4)c3n2)cc(OC)c1OC,1.1,-1
CCOc1ccc(C2=C/C(=C/c3ccc(N(C)C)cc3)C(=O)O2)cc1,0.98,24
CCOC(=O)C1=C(C)OC(N)=C(C#N)C1c1ccccc1Cl (centres undefined),0.95,19
COc1ccc(N(CC(=O)Nc2ccccc2Cl)S(=O)(=O)c2ccc(C)cc2)c(OC)c1,1.2*,-1
Cc1cc(C)cc(NC(=O)c2ccc(C)c([N+](=O)[O-])c2)c1,1,-7
CCC1=NN2C(=N)/C(=C/c3cccc(OCc4ccccc4F)c3)C(=O)N=C2S1,0.98,4
Cc1ccc(O)c(Nc2c([N+](=O)[O-])c(=O)oc3ccccc23)c1,0.89,4
Cc1ccc(N=C(NO)c2ccc(Cl)cc2Cl)cc1,0.68*,15
